Bioassay records deposited in PubChem by Broad Institute.
aSyn 5UTR act: Activators via SNCA 5'UTR binding, MLPCN. alpha-synuclein 5'UTR reporter, activators screen. activity score, % (tested at 7.5 µM), hits read low. AID 1814. 7.1% of 300,000 active; in the data active = activity score below about -60%
Numbers without * were called inactive. A selection follows.

SMILES	aSyn 5UTR act
O=C(NCCc1c[nH]c2ccccc12)c1cc(Cl)c2c(c1)OCO2	-110*
Cn1nnnc1SCc1ccc(C(=O)Nc2ccc(Br)cc2)cc1	-186*
Cc1csc(NC(=O)c2nc3nccc(C)n3n2)n1	-147*
CC(C)c1ccc(N(C(=O)c2csnn2)C(C(=O)NC(C)(C)C)c2ccncc2)cc1 (stereo not drawn)	-158*
CC/C(=N/NC(=O)c1ccccc1)c1ccc(OCCN2CCOCC2)cc1	-103*
O=c1cc(/C=C/c2c(F)cccc2Cl)[nH]c2ccccc12	-102*
Cc1ccc(NC(=S)/C(=C(\[O-])c2ccc(F)cc2)[n+]2ccccc2)cc1	-90*
O=C(Nc1nc2c(Cl)cccc2s1)c1ccc(Br)o1	-131*
CC(C)CC(NC(=O)C1CCC(C)CC1)C(=O)Nc1ccc2c(c1)OCCO2 (stereo not drawn)	-62*
COc1cccc(/C=N/NC(=O)CCn2nnc3ccccc32)c1	-120*
O=C(NCCc1cccc(Cl)c1)c1cccnc1	-84*
CCOc1ccc(OCc2ccc(C(=O)O)o2)cc1	-87*
O=C(COc1ccc(Cl)cc1)Nc1ncccn1	-99*
O=C(NCc1ccc(F)cc1)c1cnn2ccccc12	-87*
CCN(CC)c1ccc(/C=N/NC(=O)c2nnn(-c3nonc3N)c2C(C)C)c(O)c1	92
COC(=O)c1cccc(NC(=O)Nc2ccc(Cl)cc2Cl)c1	-103*
Cc1ccc(-n2ncc(Cl)c2C(=O)NC2CC2)cc1	-153*
O=C(NCCCc1ccccc1)c1cnc2n(c1=O)CCS2	-125*
Cc1ccc(-n2[nH]c(=O)c(-c3ccccn3)c2C)cc1	97
CCCn1nnc(NC(=O)c2ccc(Cl)cc2Cl)n1	-115*
CC1(C)CC(NC(=O)COc2ccccc2Cl)CC(C)(C)N1	-66*
O=C(Nc1nc2ccsc2c(=O)s1)C1CCC1	-96*
Cc1cc2oc(C(=O)Nc3c(C)n(C)n(-c4ccccc4)c3=O)c(C)c2cc1C	-63*
O=[N+]([O-])c1ccccc1OCc1nc(-c2cccs2)no1	-114*
CCN(CC)S(=O)(=O)c1ccc(Cl)c(C(=O)Oc2cccc(-c3cnc4ccccc4n3)c2)c1	-90*
SMILES	aSyn 5UTR act
Oc1ccc(-c2nc3ccccc3s2)c(O)c1	-145*
CCN(/C=N/c1sc2c(c1C#N)CCCCC2)CC	-142*
Fc1ccc(/C=N/Nc2ncnc3nc[nH]c23)cc1F	-74*
Fc1cccc(F)c1CSc1nc2ccccc2[nH]1	-127*
CC1=NN(c2nc(-c3ccc(C)cc3)cs2)C(=O)C1N=Nc1ccccc1O (stereo not drawn)	63
C=CCSc1nnc(NC(=O)c2ccc(Cl)nc2)s1	-77*
Cc1cc2ccc3ccccc3c2cc1CN(C)C	-76*
CSc1ccc(/C=N/NC(=O)c2sccc2C)cc1	-89*
O/C(=C\c1nc2ccccc2nc1/C=C(\O)c1ccccc1)c1ccccc1	-73*
CCCOc1ccc(CNC(=O)Cc2cccs2)cc1	-98*
Cc1ccc(C(=O)CC(=O)c2ccc(C(C)(C)C)cc2)cc1	-113*
COc1ccc(NC(=O)c2cc3cccc(OC)c3oc2=Nc2ccc(C(=O)O)cc2)cc1OC	-116*
CCC(=O)N1CCc2cc(-c3csc(NC(=O)c4ccco4)n3)ccc21	-77*
C=CCOc1ccc2c(c1)C(=NO)c1cc(OCC=C)ccc1-2	-94*
O=C(N/N=C(\Cc1ncc[nH]1)c1ccccc1)c1ccccc1	74
O=C(/C=C\Nc1ccc2c(c1)OCO2)c1ccccn1	118
COc1ccc(C(=O)/C(=C/N(C)C)S(=O)(=O)c2ccccc2)cc1	-160*
Cc1ccc(/C=C/c2nnc(-c3ccccc3)o2)cc1	-109*
Cc1ccccc1OCC(=O)OCC(=O)c1ccc(OCc2ccccc2)cc1	-112*
Cn1c(SCc2ccccc2Cl)nc2ccccc21	-190*
O=C(Nc1ccccc1Cl)c1ccc(-c2ccccn2)s1	-120*
O=C1C(C=NCCCN2CCCC2=O)=C(O)c2ccccc21	-113*
O=C(NCC1CCCO1)c1c(O)c2ccccc2[nH]c1=O (stereo not drawn)	-140*
CCn1c2ccccc2c2nc3cc(OC)c(OC)cc3nc21	-78*
Cn1c(NC(=O)c2ccc(F)cc2)nc2ccccc21	-103*
SMILES	aSyn 5UTR act
COc1ccc(-c2csc(Nc3cccc(C)n3)n2)cc1C	-216*
CC(C)c1ccc(/C=N/NC(=O)c2c(Cl)cnn2C)cc1	-142*
Cc1ccc(Nc2ncnc3nc[nH]c23)cc1Cl	-146*
CCOc1ccc(-c2cc(CCCC(=O)NCCc3ccccc3)no2)cc1	62
O=C(Oc1ccc(-c2cnc3ccccc3n2)cc1)c1cccc([N+](=O)[O-])c1	-183*
CCOC(=O)CNC(=O)c1sc(NC(=O)c2cccc(F)c2)nc1C	-98*
CC1Sc2ccc(C(=O)OCc3ccccc3Cl)cc2NC1=O (stereo not drawn)	-147*
Cc1ccc(N(C)C(=O)c2ccc3c(Cl)c4c(nc3c2)CCC4)cc1C	-136*
Oc1c(CN2CCCCC2)cc(COCc2ccccc2)c2cccnc12	92
CC(=O)c1ccc(OCc2cc(C(=O)N3CC[C@@H]4CCCC[C@H]4C3)no2)cc1	-126*
c1ccc(-c2ccc(SCc3cccnc3)nn2)nc1	-75*
Cc1cccc(NC(=O)c2cc([N+](=O)[O-])ccc2Cl)c1O	-85*
Cc1ccc2oc(C(=O)Nc3nnc(C)s3)c(C)c2c1	-68*
Cc1ccc(/C=C2/C(=O)ON=C2c2ccccc2)o1	-66*
O=C(Nc1cccnc1)c1ccc2ccccc2c1O	-137*
COc1ccc(-c2cc3nc4n(c(=O)c3s2)CCC4)cc1	59
O=C(CSc1ccccc1)N1CCc2ccccc21	-113*
COCC1CCN(Cc2nc(-c3ccc4c(c3)OCO4)no2)C1 (stereo not drawn)	-114*
CCN1CCN(Cc2ccc(NC(=O)c3ccc(C)c(/C=C/c4cnc(Nc5cc(N6CCNCC6)nc(C)n5)cn4)c3)cc2C(F)(F)F)CC1	110
COc1cccc(OCc2cc(C(=O)N3CCCC3c3ccccn3)no2)c1 (stereo not drawn)	-84*
Cc1ccc(-n2[nH]c(C)c(C=NCc3ccncc3)c2=O)cc1	-65*
Cc1nnsc1S(=O)c1ccc(F)cc1 (stereo not drawn)	-68*
C/C(CC(=O)Nc1ccc(Cl)cc1C(F)(F)F)=N\NC(=O)c1ccccn1	-127*
CC(=O)c1cc2c(cc1NC(=O)CSc1nc3ccccc3o1)OCO2	-154*
CC(C)C1N=C(c2ccc3c(c2)OCO3)CC(c2ccccc2O)N1 (stereo not drawn)	-300*
SMILES	aSyn 5UTR act
CC(=O)N(C)c1ccc(N=Nc2c(C)[nH]n(C(N)=S)c2=O)cc1	-112*
Nc1c(C(=O)Nc2cccc(F)c2)nnn1-c1ccc2c(c1)OCCO2	-101*
N/C(Cc1cccc2ccccc12)=N\OC(=O)Cc1cccs1	-117*
C=CCN(CC=C)S(=O)(=O)c1ccc2nc(NC(=O)C3CCCO3)sc2c1 (stereo not drawn)	-89*
O=C1c2ccccc2S(=O)(=O)N1CC1CC(c2ccc(Cl)cc2)=NO1 (stereo not drawn)	-197*
CCOC(=O)c1sc(=NC(=O)c2cccc(Br)c2)n(C)c1C	-188*
CCOC(=O)c1cc(-c2ccc(C)cc2)nc2nc(SC)[nH]c(=O)c12	49
Cc1cc(-c2nnc3n2N=C(c2ccc(F)cc2)CS3)n[nH]1	-77*
Cc1ccc(NC(=O)c2ccc(Cl)cc2Cl)cc1O	-170*
CCc1nc(SCc2ccc(Cl)cc2)n[nH]1	-49*
O=C(c1ccc(-c2ccc([N+](=O)[O-])cc2Cl)o1)N1CCOCC1	-135*
O=[N+]([O-])c1ccccc1-c1cc(-c2ccccc2O)n[nH]1	-256*
O=c1[nH]c2ccccc2n1CCCSc1cnc2ccccc2n1	-64*
COc1cccc(CNc2cc(C)ccn2)c1O	-94*
Cc1ccc(/C=N/N=C/c2ccc(C)cc2)cc1	-110*
